# Among all 370,000 compounds or so, about 4,800 (1.3%) were called active. For the sample, actives were picked, then their nearest neighbours and some compounds at random. Unmarked numbers belong to inactive results.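 The calls were made as follows: active = inhibition above about 21% made by adding two undisclosed values (limit read from the data); inactive = the rest.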
# Target: Protein arginine N-methyltransferase 1 (Homo sapiens) (UniProt Q99873)
# Assay: PRMT1 methyltransferase inhibitors, primary screen, biochemical, fluorescence polarization (AID 652257)
# Conditions: recombinant PRMT1, activity-based probe fluorescence polarization; at 2.79 µM; stronger effect = higher value
# Protein arginine N-methyltransferase 1 (Homo sapiens), sequence (Q99873 whole entry, looked up): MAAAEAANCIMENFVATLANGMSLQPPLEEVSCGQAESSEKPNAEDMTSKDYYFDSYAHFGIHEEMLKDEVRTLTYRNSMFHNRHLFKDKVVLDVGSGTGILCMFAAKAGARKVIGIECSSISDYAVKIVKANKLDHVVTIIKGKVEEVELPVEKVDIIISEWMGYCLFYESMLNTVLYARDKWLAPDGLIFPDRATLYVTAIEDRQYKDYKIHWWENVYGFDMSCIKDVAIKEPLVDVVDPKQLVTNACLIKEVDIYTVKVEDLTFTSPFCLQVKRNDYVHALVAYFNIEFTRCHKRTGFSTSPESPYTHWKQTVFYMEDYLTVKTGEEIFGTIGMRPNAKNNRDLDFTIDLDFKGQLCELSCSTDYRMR
row,Structure (SMILES),inhibition
1,CCc1ccccc1NC(=S)N(CCN1CCCCCC1)Cc1ccco1,-6.03%
2,CCC(c1ccc(NC(=O)OC(C)(C)C)cc1)c1cc(OC)cc(OC)c1 (stereo unspecified),0.65%
3,COP(=O)(O)CNC(=O)OCc1ccccc1,-3.79%
4,CC(=O)Nc1nc2ncccn2c1-c1ccc(C(F)(F)F)cc1,5.51%
5,COc1nc(NCc2ccc(Cl)cc2)nc(OC)n1,-0.93%
6,CCOC(=O)N1CCN(C(c2ccnc3ccccc23)c2nnnn2-c2c(C)cccc2C)CC1 (stereo unspecified),-3.34%
7,O=C(CSc1nnc(-c2ccccc2)n1Cc1ccco1)Nc1ccccc1-c1ccccc1,12.6%
8,Brc1ccc(/C=N/N2CCN(C3c4ccccc4-c4ccccc43)CC2)s1,-0.5%
9,CC(=O)N1CCCN(C2=Nc3ccccc3Sc3ccccc32)CC1,-2.73%
10,O=C(Nc1ccc(Cl)cc1)Nc1ccc(Oc2cccnc2)nc1,1.37%
11,COc1ccc(-c2cc(-c3nnc(SCC(=O)Nc4cccc5ccccc45)n3N)[nH]n2)cc1,2.25%
12,CC(=O)c1cc(-c2ccc3ccccc3c2)c(=O)n2c1CCC2,0.08%
13,Cc1cc2c(c(=O)n1Cc1ccco1)C(c1ccccc1)C(C#N)=C(N)O2 (stereo unspecified),36.6% (active)
14,O=C(NCCN1C(=O)S/C(=C\c2cccnc2)C1=O)c1ccc(S(=O)(=O)N2CCCC2)cc1,4.69%
15,Cc1ccc(-n2c(SCC(=O)Nc3ccc(S(=O)(=O)Nc4nccs4)cc3)nnc2-c2ccncc2)cc1,-1.23%
16,N#CC1(Nc2ccc3c4c(cccc24)CC3)CCCCC1,50.2% (active)
17,Cc1noc(C)c1C(=O)OC(C)C(=O)Nc1ccc2c(c1)OCO2 (stereo unspecified),-4.06%
18,Cc1n[nH]c(=O)c2c(NC(=O)COC(=O)c3ncc(Cl)c(Cl)c3Cl)oc(C)c12,7.67%
19,CCN1C(=O)[C@H]2[C@@H](c3ccccc3)N[C@]3(CCCN(Cc4ccc(C)cc4)C3=O)[C@H]2C1=O,-1.43%
20,O=C(NCCc1c[nH]c2ccccc12)OCc1cn(-c2c(F)cccc2F)nn1,0.52%
21,Cc1nc(N)[nH]c(=O)c1Oc1cccc(C(F)(F)F)c1,-1.54%
22,COc1ccc(OCc2n[nH]c(=S)n2N)cc1,4.04%
23,O=C(NC(Cc1ccccc1)C(=O)O)/C(=C\c1ccccc1)NC(=O)c1ccco1 (stereo unspecified),-0.14%

row,Structure (SMILES),inhibition
1,Cc1cc(C)c(/C=C2\C(=O)Nc3ccccc32)[nH]1,64.8% (active)
2,CC[C@]1(O)C[C@@H]2CN(CCc3c([nH]c4ccccc34)[C@@](C(=O)OC)(c3cc4c(cc3OC)N(C)[C@H]3[C@@](O)(C(=O)OC)[C@H](OC(C)=O)[C@]5(CC)C=CCN6CC[C@]43[C@@H]65)C2)C1,4.62%
3,N#Cc1ccccc1S(=O)(=O)N1CCN(C(=O)c2cc(-c3ccccc3)nn2-c2ccccc2)CC1,-1.25%
4,Cc1cccc(Oc2c([N+](=O)[O-])c(=O)n(C)c3ccccc23)c1,30% (active)
5,Cc1ccccc1-c1ccc2c(c1)O[C@@H](CN(C)Cc1ccc(C(=O)O)cc1)[C@@H](C)CN([C@H](C)CO)S2(=O)=O,-1.8%
6,CN[C@H]1C[C@H]2c3cc(N4CCOCC4)ccc3CCN2C[C@H]1[C@H](C)O,1.75%
7,COC(=O)c1ccc(CNC(=O)Cn2cc(C)c(=O)[nH]c2=O)cc1,3.88%
8,COc1cccc(N2CC(NS(=O)(=O)c3cccs3)CC2=O)c1 (stereo unspecified),0.96%
9,C=CS(=O)c1sc(Cl)c(N2CCOCC2)c1[N+](=O)[O-] (stereo unspecified),73.1% (active)
10,O=C(CSc1nnc(C2CC2)n1Cc1ccccc1)Nc1cccnc1Cl,4.21%
11,CN1C2CCC1CC(NC(=O)c1ccc([N+](=O)[O-])cc1)C2 (stereo unspecified),-4.9%
12,O=C(O)/C=C/C(=O)NNc1ccc([N+](=O)[O-])cc1,59% (active)
13,COC(=O)[C@]12C[C@H](CC(=O)NCc3cccs3)C(=O)N(CCc3ccc(OC)c(OC)c3)C1=C[C@H](C(C)C)O[C@@H]2C1CC1,-1.28%
14,Cc1ccc2c(c1)N(CCCC(=O)NCc1cccnc1)C(=O)CO2,0.38%
15,CC(=O)NC(CC(=O)O)c1ccc(F)cc1 (stereo unspecified),0.13%
16,COc1ccc(N2CCN(CCNS(=O)(=O)c3ccc([N+](=O)[O-])cc3)CC2)cc1,-4.73%
17,CCN(CC)C(=O)CC[C@@H]1CC[C@]2(CCCN(S(=O)(=O)C3CCCCC3)C2)O1,8.38%
18,O=C(CN1CCN(c2ccc(O)cc2)CC1)NC1CCCc2ccccc21 (stereo unspecified),26.1% (active)
19,CCOc1ccc(CN(Cc2ccco2)C(c2cccs2)c2nnnn2C(C)(C)C)cc1 (stereo unspecified),2.59%
20,CC(C)N1CCCCC(NC(=O)c2ccc3ccccc3c2)C1=O (stereo unspecified),1.16%
21,COc1ccc(-n2c(SCC(=O)Nc3ccccc3-c3ccccc3)nnc2-c2cccnc2)cc1,-3.53%
22,Cc1ccc2c(cnn2C(=O)CCC(=O)NC2CCCC2)c1,3.39%
23,Fc1ccc(COc2cccc(-c3n[nH]c(=S)o3)c2)cc1,31.7% (active)

row,Structure (SMILES),inhibition
1,S=c1ccc2ccccc2[nH]1,41.1% (active)
2,C#CCN([C@@H](C)C(=O)OCC)S(=O)(=O)c1ccc(Br)cc1F,-2.15%
3,CC(=O)N1CCN(C(=O)c2cc(-c3ccc(C)o3)nc3ccccc23)CC1,32.5% (active)
4,NC(=O)C1(N2CCCC2)CCN(Cc2ccccc2)CC1,2.71%
5,Clc1ccc(-n2c(COc3ccccc3)nnc2SCc2nc3ccccc3[nH]2)cc1,4.16%
6,CC1CN(/C=C/C(=O)C(F)(F)F)CC(C)O1 (stereo unspecified),-0.81%
7,O=C1C(=O)N(Cc2ccc(-c3ccsc3)cc2)c2ccc(OC(F)(F)F)cc21,-4.19%
8,CCN(CC)S(=O)(=O)c1cccc(-c2n[nH]c(=S)n2/N=C/c2ccc(C(=O)OC)cc2)c1,31.9% (active)
9,CC(C)NC(=O)NNc1c(Cl)cncc1Cl,-2.84%
10,O=C(O)C#Cc1cccc2ccccc12,-1.9%
11,Cc1cccc(NC(=O)CSC(N)=O)c1C,35.8% (active)
12,CSc1ccc(/C=N/N2CCN(Cc3ccccc3Cl)CC2)cc1,1.95%
13,CC(=O)c1cccc(NC(=O)CN2C(=O)c3cccnc3Oc3ccc(Cl)cc32)c1,1.98%
14,COc1ccc(C(=O)Nc2c(Cl)cc(Cl)cc2C(=O)N2CCC(C)CC2)cc1,1.04%
15,COc1ccc(N(CC(=O)N2CCOCC2)S(=O)(=O)c2ccccc2)cc1Cl,3.25%
16,CCS(=O)(=O)c1cc([N+](=O)[O-])c(Sc2ccccc2N)s1,66.1% (active)
17,c1ccc2c(c1)CSc1sccc1C2=C1CCNCC1,-3.7%
18,O=C(CSc1nnc(-c2cccs2)n1Cc1ccco1)c1ccc2c(c1)OCO2,1.9%
19,CCOC(=O)[C@]12CCCC3=C1N(CCC3)C(=O)[C@@H](CC(=O)NCC13CC4CC(CC(C4)C1)C3)C2,-3.58%
20,S=c1[nH]nc(-c2ccccc2)n1/N=C/c1c[nH]c2ccccc12,25.5% (active)
21,Cc1ccc2c(c1)c1ncnc(N3CCc4ccccc4C3)c1n2C,-0.03%
22,CCc1ccc(NC(=O)C(C)OC(=O)/C=C/c2cccc([N+](=O)[O-])c2)cc1 (stereo unspecified),-0.43%
23,Cc1cc(NC(=O)C(C)SCC(=O)Nc2cccc(S(=O)(=O)N3CCCCCC3)c2)no1 (stereo unspecified),71.1% (active)

row,Structure (SMILES),inhibition
1,CCOC(=O)N1C(=O)C[C@](Sc2ccc(C)cc2)(C(=O)OC)[C@H]1c1ccccc1,53.6% (active)
2,O=C(Nc1cccc(C(=O)NC2CC2)c1)c1ccc(F)c(S(=O)(=O)N2CCOCC2)c1,1.48%
3,CC(=O)c1ccc(N2CCN(CC(=O)Nc3ccccc3N3CCOCC3)CC2)cc1,-1.3%
4,Nc1nc(NC(=O)/C=C/c2ccc(F)cc2)nn1-c1ccccc1,-3.14%
5,NS(=O)(=O)c1ccc(NC(=S)NNC(=O)c2cccs2)cc1,0.74%
6,COC(=O)[C@H](C(C)C)N(CCc1cn(Cc2ccccc2)nn1)S(=O)(=O)c1ccc(F)cc1Br,0.27%
7,COc1ccc(N=C2C=CC(=O)O2)cc1,48.5% (active)
8,O=C(O)C1CCN(C(=O)c2cc(F)cc3c2OCOC3)CC1,-0.21%
9,C[C@H]1CCC/C=C/C(=O)c2c(O)cc(O)cc2CC(=O)O1,7.7%
10,COC(=O)c1cc(C(=O)OC)cc(N2C(=O)CC(N3CCN(c4ccccc4)CC3)C2=O)c1 (stereo unspecified),3.3%
11,COCCN(C(=O)c1ccco1)c1nnc(-c2ccc(OC)cc2)s1,1.28%
12,COC(=O)C1(CCSC)NC(c2ccc(OC)cc2OC)C2C(=O)N(c3cccc(C(C)=O)c3)C(=O)C21 (stereo unspecified),-3.15%
13,S=c1[nH]nc(CSCc2ccc(Cl)cc2Cl)n1-c1ccccc1,21.5% (active)
14,COc1c(Br)cc2c(C)c(C(=O)N3CCOCC3)oc2c1Br,-2.82%
15,N#Cc1ccccc1-n1c(N)c(C(=O)N2CCCC2)sc1=S,12.5%
16,NS(=O)(=O)c1cccc(NC(=O)COC(=O)/C=C/c2ccco2)c1,8.16%
17,CN(CCO)c1ccc(/C=N/Nc2nncc3ccccc23)cc1,-2.83%
18,Oc1c(C(c2ccco2)N2CCC3(CC2)OCCO3)sc2ncnn12 (stereo unspecified),21.8% (active)
19,COc1ccccc1-n1c(-c2cc(-c3ccco3)[nH]n2)n[nH]c1=S,35.1% (active)
20,COc1cc(C2CC(=O)N3CN(Cc4ccccc4)CSC3=C2C#N)ccc1OCc1ccccc1 (stereo unspecified),38.8% (active)
21,COc1ccccc1-n1c(SCC(=O)Nc2ccc(Cl)cc2)nc(O)c(Cc2ccccc2)c1=O,34.5% (active)
22,C=CCN1[C@@H](Cc2ccccc2)COc2cccc(N3CCSCC3)c2S1(=O)=O,2.18%

# — PubChem BioAssay AID652257 (The Scripps Research Institute Molecular Screening Center, 2013)
